Reference: the supplement of paper PMC13380429

System: Vero E6 infected with SARS-CoV-2
Assay: inhibition of SARS-CoV-2 cytopathic effect; higher = more antiviral protection, active = above 15
Conditions: 48 h

Measured: inhibition of SARS-CoV-2 cytopathic effect

CCCCCCCCCCCCCCCC[n+]1ccn(Cc2ccccc2)c1C
inactive: 1 nM -1.36% | 8.33 nM 0.51% | 100 nM 0.65% | 833.33 nM -4.4% | 10000 nM -20.9%

CCOC(=O)C(=O)Nc1cccc(OC)c1C(N)=O
inactive: 1 nM 6.62% | 8.33 nM 7.85% | 100 nM 6.88% | 833.33 nM 2.83% | 10000 nM -0.82%

CCC1(c2ccc(N)cc2)CCC(=O)NC1=O (stereo not given) [aminoglutethimide]
inactive: 1 nM -0.9% | 8.33 nM 2.8% | 100 nM 3.28% | 833.33 nM 2.95% | 10000 nM 2.93%

O[C@@H]1CCCC[C@H]1N1CCC(c2ccccc2)CC1 (racemic) [vesamicol]
inactive: 1 nM 0.17% | 8.33 nM 1.74% | 100 nM 0.78% | 833.33 nM 1.42% | 10000 nM 1.14%

CCCOC(C(=O)OC1CCN(C)CC1)(c1ccccc1)c1ccccc1 [propiverine]
inactive: 1 nM 0.57% | 8.33 nM 1.63% | 100 nM 0.85% | 833.33 nM -0.19% | 10000 nM 1.89%

CC/C(=C(\c1ccccc1)c1ccc(OCCN(C)C)cc1)c1ccccc1 [tamoxifen]
inactive: 1 nM -0.39% | 8.33 nM 1.81% | 100 nM 0.36% | 833.33 nM 0.06% | 10000 nM 11.2%

CCOC(=O)[C@H](CCc1ccccc1)N[C@@H](C)C(=O)N1C(=O)N(C)C[C@H]1C(=O)O [imidapril]
inactive: 1 nM -1.07% | 8.33 nM 0.74% | 100 nM 0.36% | 833.33 nM -0.5% | 10000 nM -1.28%

CC1=C(C(=O)OC(C)C)C(c2cccc([N+](=O)[O-])c2)C(C(=O)OC2CN(C(c3ccccc3)c3ccccc3)C2)=C(N)N1 (stereo not given) [azelnidipine]
inactive: 1 nM 3.44% | 8.33 nM 1.14% | 100 nM -0.26% | 833.33 nM 0.91% | 10000 nM -6.87%

O=C(c1ccc(Nc2nccc(-c3cc4ccccc4s3)n2)cc1)N1CCC(N2CCCC2)CC1
inactive: 1 nM 2.48% | 8.33 nM 3.16% | 100 nM -1.73% | 833.33 nM 2.79% | 10000 nM -18.6%

CO[C@@H]1[C@H](O)[C@@H](CO)O[C@H]1n1cnc2c(NC3CCCCC3)ncnc21
inactive: 1 nM -0.97% | 8.33 nM 1.94% | 100 nM 8.69% | 833.33 nM 1.46% | 10000 nM -0.79%

O=C(O)CCCN1C(=O)c2cccc3cccc(c23)C1=O [isodibut]
inactive: 1 nM -4.53% | 8.33 nM -1.77% | 100 nM -4.8% | 833.33 nM -0.3% | 10000 nM -2.2%

NCCS(=O)(=O)O [taurine]
inactive: 1 nM -2.1% | 8.33 nM -0.91% | 100 nM -1.56% | 833.33 nM 0.1% | 10000 nM -0.28%

C[N+]12CCCCC1CCC(=C(c1cccs1)c1cccs1)C2 (stereo not given) [tiquizium]
inactive: 1 nM -3.91% | 8.33 nM -0.22% | 100 nM 2.71% | 833.33 nM -2.14% | 10000 nM -3.03%

C[C@H](c1ccc(F)cc1CCCC(=O)O)N(c1cc(F)ccc1F)S(=O)(=O)c1ccc(Cl)cc1
inactive: 1 nM -1.95% | 8.33 nM -1.39% | 100 nM -1.46% | 833.33 nM -3.65% | 10000 nM -5.49%

O=C(O)c1cc(O)c2c3nc4ccccc4oc-3cc(=O)c2n1 [pirenoxine]
inactive: 1 nM 0.17% | 8.33 nM 3.09% | 100 nM 2.36% | 833.33 nM -0.17% | 10000 nM 3.17%

CCOC(=O)c1c(CSc2ccccc2)n(C)c2cc(Br)c(O)c(CN(C)C)c12 [arbidol]
inactive: 1 nM -1.24% | 8.33 nM 3.62% | 100 nM 2.92% | 833.33 nM 4.8% | 10000 nM 3.91%

COc1cc(C(=O)N(CC[C@H]2CCCN2C)C/C(C)=C/c2ccccc2F)cc(OC)c1OC (racemic)
inactive: 1 nM -0.69% | 8.33 nM -1.9% | 100 nM 1.94% | 833.33 nM -0.01% | 10000 nM -1.76%

CN(C)CCC(c1ccccc1)c1ccccn1 (stereo not given) [pheniramine]
inactive: 1 nM -0.78% | 8.33 nM 3.08% | 100 nM 0.29% | 833.33 nM 2.25% | 10000 nM -0.28%

CCN(CC)CCCC(C)Nc1ccnc2cc(Cl)ccc12 (stereo not given) [chloroquine]
inactive: 1 nM -1.07% | 8.33 nM -2.02% | 100 nM 0.51% | 833.33 nM -0.4% | 10000 nM -1.51%
